VDR inhibitor: blocks the human vitamin D receptor | P11473 | VDR-SRC2-3 peptide fluorescence polarization, 2 h | Potency, µM, inactives show max response, negative = inhibition, usual class: inhibitors | hit rate 0.93% among 400,000 | AID 504847; note: potency is the fitted concentration of half-maximal effect
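Inhibition of the VDR/SRC2-3 peptide interaction is quantified by fluorescence polarization. Compounds (23 nl, pintool) incubate with the reagents for 2 hours at ambient room temperature.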
PI4K2A inh: PI4K2A (human) kinase inhibition; Q9BTU6; purified PI4K2A, ADP-Glo luminescence, 1 h; hits give low values; activity change, negative = inhibition, % at 76.9 µM; hit rate 0.13% among 420,000; in the data active = activity change below about -50%; inconclusive = mostly about -30% to -49%;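 note: -100% = wells without enzyme as full effect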
Target sequence (Q9BTU6 whole entry, looked up): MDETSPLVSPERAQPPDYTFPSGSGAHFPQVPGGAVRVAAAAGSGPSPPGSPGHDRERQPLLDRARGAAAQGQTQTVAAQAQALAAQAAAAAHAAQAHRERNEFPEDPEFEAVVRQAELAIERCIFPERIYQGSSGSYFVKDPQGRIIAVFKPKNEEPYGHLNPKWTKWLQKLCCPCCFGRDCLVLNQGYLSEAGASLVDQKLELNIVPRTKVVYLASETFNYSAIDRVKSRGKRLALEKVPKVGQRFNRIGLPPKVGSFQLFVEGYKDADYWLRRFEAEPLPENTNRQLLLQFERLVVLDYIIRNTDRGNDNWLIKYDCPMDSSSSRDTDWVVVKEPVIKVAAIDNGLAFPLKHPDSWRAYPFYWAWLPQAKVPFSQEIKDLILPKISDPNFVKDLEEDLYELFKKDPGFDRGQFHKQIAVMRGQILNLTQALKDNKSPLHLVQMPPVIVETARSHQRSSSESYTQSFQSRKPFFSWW
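In this quantitative HTS, ADP production by PI4K2A was quantified luminescently after 1 h at ambient temperature; 100 microM adenosine served as plate-quality control.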
GCN5L2 inh: blocks human GCN5L2 histone acetyltransferase | GCN5L2 HAT assay, ThioGlo1 CoA-SH fluorescence | Potency, µM (highest dose often 58.9 µM), for the others: at the top dose activity change, negative = inhibition, actives largely listed as inhibitors | hit rate 0.21% among 390,000; note: potency is the fitted concentration of half-maximal effect
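qHTS, 1536-well. 20nM enzyme, pH 7.5 HEPES/EDTA/Tween-20 buffer; 15 min compound preinc., RT. Start: 75uM H3(1-25), 70uM AcCoA, 50uM ThioGlo1. Read Ex340/Em540 at t=0 (autofluorescence flag) and t=20 min.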
PLK1 PBD inh: inhibitors of human PLK1 polo-box domain binding; Plk1 PBD binding of FITC phosphopeptide, fluorescence polarization; Potency, µM, inactives show max response, negative = inhibition, actives largely listed as inhibitors; hit rate 2.8% among 360,000; AID 720504; note: potency is the fitted concentration of half-maximal effect; series mostly up to about 57 µM; nearly all actives have a fitted effect of over 65% in size
GLS inh: blocks human kidney-isoform glutaminase activity. GLS enzymatic activity, qHTS titration. Potency, µM (series often up to 45.5 µM), for inactives: at the top dose activity change, negative = inhibition, actives largely listed as inhibitors. hit rate 0.21% among 410,000; note: potency is the fitted concentration of half-maximal effect
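hKGA in 45 mM KH2PO4 pH 8.2, 0.02% Tween-20 with pin-transferred compounds; 1 mM L-glutamine (stock) plus glutamate oxidase/HRP/Amplex Red coupling added. Fluorescence read initially and after 30 min at RT.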
Active calls of the source: *. The list is not random: actives were taken first. Their share in the collection is about 3.1%. Unless noted, calls come from the whole dose curve; as a rule, active = well fitted curve in the direction sought with a large enough effect; inconclusive = small, poorly fitted or top-dose-only effect, or another doubt; inactive = no such curve, though single readings can be large; an effect the other way counts as inactive or inconclusive. Unless noted, % is set by controls: 0 for no effect and ±100 for the full control effect.

What do the screens show for `COc1cc2c(cc1OC)C(/C=C/c1ccc(OC)c(OC)c1OC)=NCC2`?
VDR inhibitor: 50µM*

What do the screens show for `COc1ccc2oc(=O)c(C(=O)N3CCN(C(=O)c4ccco4)CC3)cc2c1`?
VDR inhibitor: -13%; PI4K2A inh: 0; GCN5L2 inh: -14%; PLK1 PBD inh: 30µM*; GLS inh: 2%

What do the screens show for `Fc1cccc(CNc2ncnc3ccc(-c4ccccc4Cl)cc23)c1`?
GCN5L2 inh: -9%

What do the screens show for `COc1ccc(C2/C(=C(/O)c3ccc(F)cc3)C(=O)C(=O)N2c2ccccn2)cc1OC` (centres undefined)?
VDR inhibitor: inconclusive; PI4K2A inh: 11; GCN5L2 inh: -2%; PLK1 PBD inh: 12µM*; GLS inh: inconclusive

What do the screens show for `O=C(OCc1cn(Cc2cccc(Cl)c2)nn1)N1CCCC1`?
PI4K2A inh: -1

Results for Cc1cccc(N2CCN(S(=O)(=O)c3ccc4c(c3)NC(=O)C(C)S4)CC2)c1C (centres undefined) ?
VDR inhibitor: 0%; PI4K2A inh: -2; GCN5L2 inh: -9%; PLK1 PBD inh: -10%; GLS inh: 0%

Results for NCCCCC(NC(=O)C1CCCN1C(=O)C1CSSCC(N)C(=O)NC(Cc2ccccc2)C(=O)NC(Cc2ccccc2)C(=O)NC(CCC(N)=O)C(=O)NC(CC(N)=O)C(=O)N1)C(=O)NCC(N)=O (centres undefined) ?
GLS inh: -1%

Results for Cc1ccccc1NC(=O)Cc1cccc(C(F)(F)F)c1 ?
VDR inhibitor: -3%; PI4K2A inh: 0; GCN5L2 inh: -1%; PLK1 PBD inh: -14%; GLS inh: -4%

What do the screens show for `CCN(CC)S(=O)(=O)c1ccc2oc(C(=O)NC(C)C)c(C)c2c1`?
VDR inhibitor: -10%; PI4K2A inh: -1; GCN5L2 inh: 2%; PLK1 PBD inh: 27µM*; GLS inh: 3%

How did O=C(O)Cn1c(-c2ccccc2)nc2ccccc21 do in these assays?
VDR inhibitor: -6%; PI4K2A inh: -7; GCN5L2 inh: -3%; PLK1 PBD inh: 27µM*; GLS inh: -1%

What do the screens show for `O=C(CCN1Cc2ccccc2C1)c1ccc2c(c1)OCCO2`?
VDR inhibitor: -89%; PI4K2A inh: 8; GCN5L2 inh: -2%; PLK1 PBD inh: 24µM*; GLS inh: 40%

Results for Cc1nnc(SCc2ccc([N+](=O)[O-])cc2)o1 ?
VDR inhibitor: inconclusive; PI4K2A inh: 2; GCN5L2 inh: 19%; PLK1 PBD inh: 3.8µM*; GLS inh: inconclusive

What do the screens show for `NC1=NC[C@H](c2ccccc2)N1CC1CCCCC1`?
VDR inhibitor: 2%; PI4K2A inh: 2; PLK1 PBD inh: -15%; GLS inh: 2%

What do the screens show for `CSc1ccc(-c2csc(N3CCC(C(N)=O)CC3)n2)cc1`?
PI4K2A inh: -2

How did Cc1ccc(NNC(=O)Nc2ccc(Cl)cc2)nn1 do in these assays?
VDR inhibitor: 18µM*; PI4K2A inh: -3; GCN5L2 inh: -2%; PLK1 PBD inh: 6µM*; GLS inh: 13%

Results for N#CC1=C2SCN(C3CCCCC3)CN2C(=O)CC1c1ccc(Br)cc1 (centres undefined) ?
VDR inhibitor: 18µM*; PI4K2A inh: -2; GCN5L2 inh: 35µM*; GLS inh: 13%

What do the screens show for `N=C1/C(=C/c2ccc(-c3cccc(C(=O)O)c3)o2)C(=O)N=C2SC(CC(=O)N3CCOCC3)=NN12`?
VDR inhibitor: 19%; PI4K2A inh: -6; GCN5L2 inh: -25%; PLK1 PBD inh: 30µM*; GLS inh: inconclusive

What do the screens show for `CCOC(=O)c1c(C)[nH]c(C2=NNC(=NC3CC3)SC2)c1C`?
VDR inhibitor: 8.9µM*; PI4K2A inh: -2; GCN5L2 inh: -18%; PLK1 PBD inh: 30µM*; GLS inh: 13%

Results for Cc1cc(C)cc(Oc2coc3c(CN4CCN(C)CC4)c(O)ccc3c2=O)c1 ?
VDR inhibitor: 2%; PI4K2A inh: -7; GCN5L2 inh: -7%; GLS inh: -4%

What do the screens show for `O=C1Nc2cc(Br)ccc2C1(O)c1ccccc1O` (centres undefined)?
VDR inhibitor: 2%; PI4K2A inh: -6; GCN5L2 inh: 2%; PLK1 PBD inh: -4%; GLS inh: 6%

How did COc1ccc(-c2cc(C(=O)Nc3ccc(S(=O)(=O)Nc4onc(C)c4C)cc3)c3ccccc3n2)cc1 do in these assays?
VDR inhibitor: -18%; PI4K2A inh: 0; GCN5L2 inh: -19%; PLK1 PBD inh: inconclusive; GLS inh: 14%

What do the screens show for `C/C(=N\NC(=O)c1ccccc1)c1cc2cc([N+](=O)[O-])ccc2oc1=O`?
VDR inhibitor: -3%; PI4K2A inh: 2; GCN5L2 inh: 6%; PLK1 PBD inh: 24µM*; GLS inh: inconclusive

Results for O=C(O)C(Cc1ccccc1)N1C(=O)/C(=C/C=C/c2ccco2)SC1=S (centres undefined) ?
VDR inhibitor: 53%; PI4K2A inh: -28; GCN5L2 inh: 8.9µM*; PLK1 PBD inh: 2.7µM*; GLS inh: -27%

What do the screens show for `Cc1cccc(N(C)C(=S)Oc2ccc3c(c2)C2CCC3C2)c1` (centres undefined)?
PI4K2A inh: -3

Results for O=C1C(Br)=C(c2ccccc2)C(c2ccccc2)=C1c1ccccc1 ?
VDR inhibitor: inconclusive; PI4K2A inh: 2; PLK1 PBD inh: 2.7µM*; GLS inh: 17%

What do the screens show for `Cc1cc(C(=O)CCl)c(C)n1CCc1ccc(F)cc1`?
VDR inhibitor: -8%; PI4K2A inh: -2; GCN5L2 inh: -8%; PLK1 PBD inh: -20%; GLS inh: 6%

How did CCOc1ccc(C2=CSC3=NCCN23)cc1[N+](=O)[O-] do in these assays?
VDR inhibitor: -25%; PI4K2A inh: 7; GCN5L2 inh: 26%; PLK1 PBD inh: -8%; GLS inh: -18%

How did CCC1Sc2ccccc2N(CC(=O)NCc2ccc(C)cc2)C1=O (centres undefined) do in these assays?
VDR inhibitor: 14%; PI4K2A inh: -1; GCN5L2 inh: -1%; GLS inh: 4%

Results for CCOC(=O)CNC(=O)c1cccnc1 ?
VDR inhibitor: -4%; PI4K2A inh: -1; GCN5L2 inh: 24%; PLK1 PBD inh: 24µM*; GLS inh: -10%

Results for O=C1CCC2(CCC(c3ccccc3)CC2)N1CC[C@@H](O)c1ccccc1 (some centres undefined) ?
PI4K2A inh: 1

Results for CN(C)CCC(=O)c1cccc(Br)c1 ?
VDR inhibitor: inconclusive; PI4K2A inh: 33; GCN5L2 inh: -9%; PLK1 PBD inh: 9.5µM*; GLS inh: 3%

Results for CCC(=O)Nc1ccc(SC#N)cc1C ?
VDR inhibitor: -35%; PI4K2A inh: -5; GCN5L2 inh: -2%; PLK1 PBD inh: 13µM*; GLS inh: -14%

What do the screens show for `COc1cc2c(cc1OC)n(CC(=O)c1cc(C)ccc1C)c(=O)n1nc(CCn3nc(C)cc3C)nc21`?
VDR inhibitor: 3%; PI4K2A inh: -4; GCN5L2 inh: -2%; GLS inh: 3%

What do the screens show for `O=C(/C=C/c1ccc2c(c1)OCO2)c1cccs1`?
VDR inhibitor: 20µM*; GCN5L2 inh: -28%
